Laboratory results from the supplement of paper PMC3334620.
The full ranking holds about 33,000 sequences; the median of “E-score (-0.5 to 0.5)” is about -0.016, and the highest 2% start at about 0.31. This is one part of a sample in which the highest values are shown more often than they occur.

Each sequence was assayed against Cst6 (UniProt P40535) (assay: PBM E-score (8-mer binding enrichment) (E-score (-0.5 to 0.5)); higher = stronger / more preferred TF binding). Settings: protein concentration: 200 nM; construct: GST-DNA-binding domain.
Sequence of UniProt P40535 (P40535 whole entry, the tested form may be a part): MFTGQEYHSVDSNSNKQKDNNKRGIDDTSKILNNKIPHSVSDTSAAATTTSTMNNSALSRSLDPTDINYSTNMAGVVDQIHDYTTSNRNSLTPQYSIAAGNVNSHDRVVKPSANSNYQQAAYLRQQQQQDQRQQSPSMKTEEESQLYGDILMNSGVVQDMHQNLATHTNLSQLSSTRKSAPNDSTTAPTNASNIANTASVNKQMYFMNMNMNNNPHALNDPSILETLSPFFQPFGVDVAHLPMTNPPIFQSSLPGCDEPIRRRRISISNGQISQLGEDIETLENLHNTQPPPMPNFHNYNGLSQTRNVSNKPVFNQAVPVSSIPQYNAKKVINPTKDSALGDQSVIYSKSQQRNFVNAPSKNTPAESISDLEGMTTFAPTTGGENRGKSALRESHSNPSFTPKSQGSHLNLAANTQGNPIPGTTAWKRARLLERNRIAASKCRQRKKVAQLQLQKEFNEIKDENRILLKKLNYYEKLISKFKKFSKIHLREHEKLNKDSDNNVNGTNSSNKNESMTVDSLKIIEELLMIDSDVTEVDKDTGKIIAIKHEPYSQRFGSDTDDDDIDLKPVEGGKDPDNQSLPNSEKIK
How it was run: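 The E-score, a modified Wilcoxon-Mann-Whitney statistic, was computed by the Universal PBM Analysis Suite for every ungapped eight-base word pooled with its reverse complement. Scans behind it were normalised with masliner after bound GST-tagged yeast transcription factors were detected with fluorescent anti-GST. The proteins, at about 100-200 nM, had been applied to universal all-10-mer Agilent arrays made double-stranded by primer extension.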

Row | Sequence | PBM E-score
1 | CACCTCGA | 0.119
2 | CTACATCA | 0.302
3 | CGTTCTCC | -0.174
4 | ATTACGCA | 0.398
5 | CAATACAA | 0.15
6 | CAGACGCA | -0.0613
7 | GGGCCGTA | 0.116
8 | CCAAGGCC | -0.19
9 | AAAATTAT | 0.378
10 | ACGAGGAT | -0.0239
11 | AGGTGACC | 0.046
12 | GCAGCGCC | 0.0306
13 | GTTACGTA | 0.46
14 | TAGCCCGA | -0.177
15 | CATCAAGG | -0.0962
16 | ATTACGCG | 0.326
17 | CGCGGCGA | 0.27
18 | ATAGATGG | -0.129
19 | CTACGTAC | 0.00059
20 | AAAATTAA | 0.115
21 | AAGTAACT | 0.204
22 | GACATCAA | 0.327
23 | GACAGAAA | 0.311
24 | GTACATCA | 0.275
25 | TCGCGACA | -0.202
26 | ACGTAGCC | -0.0377

Row | Sequence | PBM E-score
27 | GTACGTGA | 0.108
28 | AGCGCGGC | 0.115
29 | CACCATTC | 0.0213
30 | AAATGTCA | 0.216
31 | ACCTTTGA | -0.156
32 | CTTCTTAC | -0.0252
33 | CCTCAGAA | -0.0484
34 | ATGCGGCC | 0.0608
35 | ATCTCATG | -0.00941
36 | CGATTGAG | -0.0697
37 | GTCATGCA | 0.36
38 | AATTGCGA | -0.111
39 | CTTCCTCC | -0.235
40 | ATAAAAAA | 0.234
41 | CGCGGCGC | 0.372
42 | GTGACGCA | 0.471
43 | AGTAATTC | 0.189
44 | GATATTAC | 0.352
45 | CGAGGACG | -0.269
46 | GGATGACA | 0.287
47 | AAATAATG | 0.312
48 | CATGAAAG | 0.082
49 | CGATGAAC | -0.0118
50 | TCACGCAA | 0.375
51 | CTCGCTAA | 0.0589
52 | GTGATGTA | 0.465

Row | Sequence | PBM E-score
53 | ATGTTCGA | 0.0764
54 | AGGTCTAC | -0.216
55 | GGAGAATA | 0.103
56 | CGCACGGA | 0.154
57 | ACCGGATA | -0.0988
58 | GTGCCGTA | 0.389
59 | GTCTCTTA | -0.00905
60 | AATAATGT | 0.181
61 | ATCATTGG | 0.194
62 | GTGCGTCA | 0.432
63 | AGTATTTA | 0.171
64 | CGACCGGA | -0.305
65 | TTATCCAA | 0.162
66 | AAGTTAAT | 0.213
67 | CTTAATGC | 0.142
68 | ATTTTACG | 0.316
69 | CCGAGGCG | 0.0158
70 | CCTAAGCA | -0.0807
71 | CAATGAAA | 0.153
72 | ATGACGCG | 0.463
73 | CGGTATGC | -0.111
74 | AATATGAC | 0.35
75 | CCGCAGCA | 0.0617
76 | CACGCATA | -0.215
77 | ACGACGAG | -0.211
78 | GAACCGCC | -0.092

Row | Sequence | PBM E-score
79 | CTGACGAA | 0.29
80 | ACCTTGTA | 0.0757
81 | ATAAAAGG | 0.0584
82 | TGTCACAA | 0.254
83 | AAAGCTTC | -0.172
84 | AATCCCTC | -0.0193
85 | CTCAAAAC | 0.175
86 | GGTCAACC | -0.0743
87 | AGGAGCGG | -0.207
88 | GGGACGAA | -0.214
89 | GCGCCGCA | 0.38
90 | GGCGTAAC | -0.0656
91 | ATAATTAG | 0.223
92 | GTAATCAA | 0.313
93 | TAGGCTGA | -0.0803
94 | GATACGGA | 0.111
95 | AGATGATC | 0.0705
96 | AAGCTTGA | -0.0535
97 | AATATATT | 0.355
98 | ACTGACGG | 0.105
99 | GGAAAAGA | 0.0532
100 | GAAATCCC | -0.101
101 | AATATATG | 0.171
102 | TCGCGTCA | 0.369
103 | AAAGATAG | -0.026
104 | CATTGCCC | -0.241

Row | Sequence | PBM E-score
105 | GTACGGCA | 0.249
106 | AGGTTCGC | -0.315
107 | AGGTATAC | 0.0822
108 | CTTTGTTC | 0.126
109 | AAATGACA | 0.298
110 | ACATCACG | 0.303
111 | CCAATGAA | -0.187
112 | ATGTAATG | 0.394
113 | CCGCTCCA | -0.152
114 | ACTTTGAA | 0.0348
115 | CCGTCACG | 0.176
116 | GCCGATAC | -0.136
117 | GACCGTCA | 0.137
118 | AAGAAAGT | 0.153
119 | CCCCATTA | -0.257
120 | AGCCGGGC | -0.185
121 | ACTTGCCC | -0.215
122 | CATAGTAA | 0.313
123 | CAATATAC | -0.0952
124 | CTACTCAC | 0.212
125 | GACGACGC | 0.074
126 | ATTGATAC | 0.154
127 | ATACCCTG | -0.0744
128 | AAGGTGAC | 0.243
129 | CAGACGTA | 0.0968
130 | GCGACGTA | 0.219

Row | Sequence | PBM E-score
131 | TGCCTAAA | 0.0602
132 | ATTATATG | 0.306
133 | GGAAGAGA | -0.106
134 | ATATACAT | 0.16
135 | AGAACAAG | 0.113
136 | ATTAAAAA | 0.323
137 | ACCGTATA | -0.0183
138 | GCTGGCAA | -0.106
139 | AGGTCACC | 0.0958
140 | AAGCTAAG | -0.252
141 | AATAAGAT | 0.232
142 | AAAATCTC | 0.0464
143 | CAACGTTG | 0.31
144 | GGGACATA | -0.0929
145 | CGTCACCC | 0.466
146 | CAACGTCA | 0.471
147 | CGTCTCGA | 0.143
148 | ATCGACGA | 0.00463
149 | ATTAAATG | 0.315
150 | CATGAGGG | -0.142
151 | AATGATGA | 0.334
152 | ACGTATAC | 0.307
153 | CATAGAGG | -0.0937
154 | CCACGTAA | 0.275
155 | ACTTTAAT | 0.107
156 | CATCTATA | 0.162

Row | Sequence | PBM E-score
157 | TTTATAAA | 0.359
158 | TAGCGAGA | -0.0782
159 | CTATAATA | 0.0135
160 | AAGACATA | 0.0804
161 | AGTGATGG | 0.0422
162 | ACACTACT | 0.0264
163 | CGTAATCA | 0.427
164 | ACGTAATC | 0.484
165 | TGACGAAA | 0.477
166 | CCGGCGTC | -0.0641
167 | ATGACGGC | 0.365
168 | AATTACAG | 0.15
169 | CAATGACG | 0.469
170 | TAAATTTA | 0.237
171 | ACTTAACT | 0.0697
172 | TAGTGCCA | -0.123
173 | CGGCATAA | 0.135
174 | ATGATGCG | 0.296
175 | ATAGCCAA | 0.0258
176 | CCATCACC | 0.15
